Data on three molecules can be found in PubChem BioAssay.

Assay [1] can be described thus: ovarian cancer cell viability with rucaparib, profiling panel, oncology-focused library, rucaparib conditional (AID 1508598). To be noted: patient-derived ovarian cancer cells, CellTiter-Glo viability, 144 h, stronger effect = lower value. (ATP-based viability assays read luminescence as a measure of living cells.)
Assay [2] in a line: viability rescue of complex I mutant cybrids, primary screen, cell-based, galactose medium, ATP luminescence (AID 1645843;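 active means z-score of at least 1.8 in each of two replicates, scored against plate mean and spread of sample wells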;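 further: positive z means more ATP and so rescue of galactose-driven cybrid death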). To be noted: complex I mutant cybrid cells, 72 h, stronger effect = higher value.
In assay [3] the test system is Aerobactin synthetase IucA (Klebsiella pneumoniae). Nature of the assay: IucA aerobactin synthetase inhibitors, biochemical, Tocris library, absorbance (AID 1345561; call rule not given here;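 further: 100% = enzyme without compound and 0% = no enzyme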). To be noted: purified IucA enzyme assay, absorbance (OD) read-out; stronger effect = lower value;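 tested at 8 µM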.
The nature of assay [4]: growth inhibition of DIPG glioma cells, dose response, cell-based, SU-DIPG-XIII, MIPE4.0, CellTiter-Glo, qHTS (AID 1347061; cut-off not given, nearly all actives have AC50 up to about 37 µM;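 further: cells exposed to compound for 48 hours before readout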). To be noted: SU-DIPG-XIII viability, CellTiter-Glo ATP luminescence.
A short description of assay [5]: growth inhibition of DIPG glioma cells, dose response, cell-based, JHH-DIPG-1, MIPE4.0, CellTiter-Glo, qHTS (AID 1347062; cut-off not given, nearly all actives have AC50 up to about 27 µM). The note with it: JHH-DIPG-1 viability, CellTiter-Glo ATP luminescence.
Assay [6] can be described thus: growth inhibition of DIPG glioma cells, dose response, cell-based, SU-DIPG-XIII, MIPE5.0, CellTiter-Glo, qHTS (AID 1347064; cut-off not given, nearly all actives have AC50 up to about 23 µM). The note with it: SU-DIPG-XIII viability, CellTiter-Glo ATP luminescence.
The nature of assay [7]: JHH-DIPG-1 glioma cell viability, MIPE5.0 library, CellTiter-Glo luminescence, qHTS (AID 1347067; cut-off not given, nearly all actives have AC50 up to about 26 µM;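 further: cells exposed to compound for 48 hours before readout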). To be noted: JHH-DIPG-1 glioma viability, CellTiter-Glo ATP luminescence.
The nature of assay [8]: sensitizers of A549 cells to miR-34 induction, primary screen, imaging, A549 dox-inducible miR-34, nuclei and caspase counts (AID 1347080;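 active means compounds whose cell count with miR-34 switched on is under 0.7 times the count with it off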). The note with it: A549 miR-34 inducible, Hoechst nuclei count, 48 h.
The nature of assay [9]: modifiers of HSF1 nuclear foci, imaging, Selleck Cancer Library (AID 1347162; in the data active means plate-normalised HSF1 focus index below about 0.46). To be noted: human cells, at 10 µM; SSMD: measured here: HSF1 foci SSMD mean; cell count: measured here: cell number; plate-normalised HSF1 focus index: stronger effect = lower value.
Assay [10] is described as follows: growth inhibition of DIPG glioma cells, dose response, cell-based, SU-DIPG-IV, MIPE4.0, CellTiter-Glo, qHTS (AID 1347063; cut-off not given, nearly all actives have AC50 up to about 30 µM;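 further: compound exposure lasted 48 hours before the viability readout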). The note with it: SU-DIPG-IV viability, CellTiter-Glo ATP luminescence.
A short description of assay [11]: SU-DIPG-VI glioma cell viability, MIPE4.0 library, CellTiter-Glo luminescence, qHTS (AID 1347066; cut-off not given, nearly all actives have AC50 up to about 30 µM;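 further: cells exposed to compound for 48 hours before readout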). The note with it: CellTiter-Glo ATP luminescence.
Assay [12] can be described thus: survival rescue of mitochondrial mutant cells in low glucose, primary screen, MELAS cybrids, Rieske KO mouse fibroblasts, CellTiter-Glo (AID 1508586;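 active means mean z-score across replicates of 1.96 or higher in either the MELAS or the Rieske mutant cell line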;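 further: z relative to plate mean and SD of compound and empty wells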).
[13] abbreviates: at 0.313 µM, OCI-C5x cells, with rucaparib 10 µM, 100% = cells with rucaparib alone.
Where [14] appears, read: at 0.313 µM, OCI-C5x cells, without rucaparib.
Setting [15] is: at 0.313 µM, OCI-P5x cells, with rucaparib 20 µM, 100% = cells with rucaparib alone.
Where [16] appears, read: at 0.313 µM, OCI-P5x cells, without rucaparib.
Where [17] appears, read: at 1.25 µM, OCI-C5x cells, with rucaparib 10 µM, 100% = cells with rucaparib alone.
Setting [18] is: at 1.25 µM, OCI-C5x cells, without rucaparib.
Setting [19] is: at 1.25 µM, OCI-P5x cells, with rucaparib 20 µM, 100% = cells with rucaparib alone.
[20] abbreviates: at 1.25 µM, OCI-P5x cells, without rucaparib.
Setting [21] is: at 5 µM, OCI-C5x cells, with rucaparib 10 µM, 100% = cells with rucaparib alone.
Setting [22] is: at 5 µM, OCI-C5x cells, without rucaparib.
Where [23] appears, read: at 5 µM, OCI-P5x cells, with rucaparib 20 µM, 100% = cells with rucaparib alone.
[24] abbreviates: at 5 µM, OCI-P5x cells, without rucaparib.
Where [25] appears, read: stronger effect = lower value, cell number ratio, induced over uninduced.
[26] abbreviates: measured here: relative caspase fold change +Dox/-Dox.
[27] abbreviates: measured here: total cells with miR-34 induction, stronger effect = lower value.
[28] abbreviates: measured here: total cells without miR-34 induction.

Several values for one entry are separate records, joined by “and”; a condition that tells them apart may be missing. Identical values can stand only once. Results filed as inconclusive are left out. Activity calls are given as the source filed them.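 How the source made its calls, unless noted: active means normalized viability below 100% at a tested concentration; inactive means the rest.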

With `Cc1ccc(S(=O)(=O)/C=C/C#N)cc1`, the viability is 115% (inactive) in [1] (setting [13]); 116% (inactive) in assay [1] (setting [14]); 90.2% (active) in [1] (setting [15]); 94.8% (active) in assay [1] (setting [16]); 122% (inactive) in [1] (setting [17]); 112% (inactive) in [1] (setting [18]). Moreover, the viability in assay [1] (setting [19]) was 83.8% (active); in [1] (setting [20]), 81.1% (active); in assay [1] (setting [21]), 3.86% (active); in assay [1] (setting [22]), 4.91% (active); in assay [1] (setting [23]), 26.6% (active); in assay [1] (setting [24]) it was 2.37% (active). In assay [2], the z-score was -1.38 (inactive) and -1.04 (inactive).
Consider `C[C@H](NC(=O)Cc1cc(F)cc(F)c1)C(=O)N[C@H](C(=O)OC(C)(C)C)c1ccccc1`, for which the remaining activity in assay [3] is 99.3% (inactive). Further, the molecule was classed as inactive in [4], in assay [5], in assay [6] and in assay [7]. Further, the fold change in [8] (setting [25]) was 0.918 (inactive); in assay [8] (setting [26]), 1.67. Further, the cell count in assay [8] (setting [27]) worked out at 8110; in assay [8] (setting [28]), 8840; in [9], 6880. In assay [9], this molecule displayed an SSMD of 2.12. For the same molecule, the plate-normalised HSF1 focus index in [9] was 1.11 (inactive). Moreover, the viability in assay [1] (at 0.000305 µM, OCI-C5x cells, with rucaparib 10 µM, 100% = cells with rucaparib alone) is 103% (inactive); in assay [1] (at 0.000305 µM, OCI-C5x cells, without rucaparib) it was 116% (inactive); in [1] (at 0.000305 µM, OCI-P5x cells, with rucaparib 20 µM, 100% = cells with rucaparib alone), 110% (inactive); in [1] (at 0.000305 µM, OCI-P5x cells, without rucaparib), 111% (inactive); in [1] (at 0.00122 µM, OCI-C5x cells, with rucaparib 10 µM, 100% = cells with rucaparib alone), 103% (inactive); in assay [1] (at 0.00122 µM, OCI-C5x cells, without rucaparib), 117% (inactive). Also, the viability in [1] (at 0.00122 µM, OCI-P5x cells, with rucaparib 20 µM, 100% = cells with rucaparib alone) was 109% (inactive); in assay [1] (at 0.00122 µM, OCI-P5x cells, without rucaparib), 107% (inactive); in [1] (at 0.00488 µM, OCI-C5x cells, with rucaparib 10 µM, 100% = cells with rucaparib alone), 108% (inactive); in assay [1] (at 0.00488 µM, OCI-C5x cells, without rucaparib), 126% (inactive); in assay [1] (at 0.00488 µM, OCI-P5x cells, with rucaparib 20 µM, 100% = cells with rucaparib alone), 106% (inactive); in [1] (at 0.00488 µM, OCI-P5x cells, without rucaparib), 111% (inactive). Moreover, the viability in assay [1] (at 0.0195 µM, OCI-C5x cells, with rucaparib 10 µM, 100% = cells with rucaparib alone) was 103% (inactive); in assay [1] (at 0.0195 µM, OCI-C5x cells, without rucaparib) it was 119% (inactive); in [1] (at 0.0195 µM, OCI-P5x cells, with rucaparib 20 µM, 100% = cells with rucaparib alone) it was 110% (inactive); in assay [1] (at 0.0195 µM, OCI-P5x cells, without rucaparib), 102% (inactive); in [1] (at 0.0781 µM, OCI-C5x cells, with rucaparib 10 µM, 100% = cells with rucaparib alone) it was 115% (inactive); in [1] (at 0.0781 µM, OCI-C5x cells, without rucaparib) it was 117% (inactive). For the same molecule, the viability in assay [1] (at 0.0781 µM, OCI-P5x cells, with rucaparib 20 µM, 100% = cells with rucaparib alone) is 107% (inactive); in [1] (at 0.0781 µM, OCI-P5x cells, without rucaparib), 101% (inactive); in assay [1] (setting [13]), 106% (inactive); in assay [1] (setting [14]), 125% (inactive); in assay [1] (setting [15]) it was 102% (inactive); in [1] (setting [16]) it was 99% (active). For the same molecule, the viability in assay [1] (setting [17]) is 116% (inactive); in [1] (setting [18]), 117% (inactive); in assay [1] (setting [19]) it was 84.1% (active); in [1] (setting [20]), 85.6% (active); in assay [1] (setting [21]), 120% (inactive); in [1] (setting [22]), 120% (inactive). For the same molecule, the viability in assay [1] (setting [23]) was 75.1% (active); in [1] (setting [24]), 78.3% (active). Moreover, the z-score in assay [2] is 0.56 (inactive).
Regarding `Cc1cccc(C#Cc2ccccc2)n1`, the remaining activity in assay [3] was 102% (inactive). Further, the call in [4], in assay [5], in assay [10] and in assay [11] was inactive. Moreover, the fold change was 1.16 (inactive) and 0.932 (inactive) and 0.863 (inactive) in assay [8] (setting [25]); 0.95 and 0.499 and 0.79 in assay [8] (setting [26]). Also, the cell count was 8900 and 6820 and 7820 in [8] (setting [27]); 7690 and 7310 and 9060 in assay [8] (setting [28]). The z-score in assay [12] (MELAS cybrid survival, CellTiter-Glo 48 h, stronger effect = higher value) is -0.0615 (inactive); in [12] (Rieske KO mouse fibroblast survival, CellTiter-Glo 72 h), 0.0234; in assay [2], 1.15 (inactive) and 1.02 (inactive).

The viability is a read-out of living cells in per cent, often relative to untreated cells. By remaining activity is commonly meant the signal under treatment as a percentage of the control signal.
